Our source for the Potency values is PubChem BioAssay (NCATS).

Each structure is given as a SMILES string. Results filed as inconclusive are left out. The source made the active and inactive calls. Calls follow the shape of the dose curve; as a rule, active = well fitted inhibition curve with a large enough effect; inconclusive = small, poorly fitted or top-dose-only effect; inactive = no such curve, though single readings can be large or run the other way.

Experiment [1] can be described thus: qHTS for Inhibitors of the Aldehyde Dehydrogenase Family (ALDH1A2, ALDH1A3, ALDH2, ALDH3A1) (AID 2061307). Also: nearly all actives have a fitted effect of over 50% in size. As to Potency: test system not described further here; potency is read from the fitted curve at half-maximal effect. Background: In qHTS, concentration-response curves come from the screen itself.
For experiment [2], the target named is Retinal dehydrogenase 2 (Homo sapiens) (UniProt O94788). Description: qHTS for Inhibitors of the Aldehyde Dehydrogenase Family (ALDH1A2) Confirmation screens (AID 2061314). Also: nearly all actives have a fitted effect of over 65% in size. Also: potency is read from the fitted curve at half-maximal effect.
Experiment [3] deals with Aldehyde dehydrogenase 1A1 (Homo sapiens) (UniProt P00352). Briefly: qHTS for Inhibitors of the Aldehyde Dehydrogenase Family (ALDH1A1) Confirmatory screens (AID 2061316). Also: nearly all actives have a fitted effect of over 65% in size. Also: potency is read from the fitted curve at half-maximal effect.
Experiment [4] has as its target Retinaldehyde dehydrogenase 3 (Homo sapiens) (UniProt P47895). Briefly: qHTS for Inhibitors of the Aldehyde Dehydrogenase Family (ALDH1A3) Confirmatory screens (AID 2061311). Also: nearly all actives have a fitted effect of over 60% in size. Also: potency is read from the fitted curve at half-maximal effect.
Experiment [5] has the same target. Briefly: qHTS for Inhibitors of the Aldehyde Dehydrogenase Family (ALDH1A3) Primary screen (AID 2061315).

For the compound `CCc1nnc2sc(-c3ccc(C)c(NC(=O)c4ccc(-c5cccc(Cl)c5)o4)c3)nn12`, the Potency in experiment [1] was 12.6 µM (active); in experiment [2] it was 3.18 µM (active).
For `CC(=O)c1ccc(NC(=O)c2cc(S(=O)(=O)N3CCOCC3)ccc2C)cc1` the same measures were “inactive” and “inactive”.
`Cc1ccnc(NC(=S)N2CCN(c3ccc(Cl)cc3Cl)CC2)c1`: the Potency entry in experiment [1] is “inactive”. Further, the figures for the Potency in experiment [2] and in experiment [3] were 11.3 µM (active) and 7.98 µM (active), respectively.
Regarding `CCOC(=O)Cn1c(=O)oc2cc(S(=O)(=O)N3CCN(c4ccc(Cl)cc4)CC3)ccc21`, the Potency entry in experiment [1], in experiment [4] and in experiment [3] was “inactive” in each case.
For `CC(=O)Nc1sc2c(c1-c1ccc(N3CCN(C)CC3)cc1)CCNC2`, the Potency result in experiment [1], in experiment [4] and in experiment [3] was “inactive” each time.
In the case of `Cc1ccnc(NC(=S)N2CCNCC2)c1`, the Potency entry in experiment [1] and in experiment [2] was “inactive” throughout.
For the compound `CCOC(=O)c1ccc(-c2ccc3ncnc(NCc4ccc(C)o4)c3c2)o1`, the Potency entry in experiment [1] and in experiment [5] was “inactive” throughout. Besides, in experiment [2], the Potency was 12.7 µM (active).
For `Cc1ccc(NC(=O)CSc2nc3ccccc3nc2N2CCOCC2)cc1`, the Potency in experiment [1] was 25.1 µM (active); in experiment [2], 2.29 µM (active).
Take `O=C(NCCc1nc2ccccc2n1CCCc1ccccc1)C1CCCCC1`: the Potency result in experiment [1], in experiment [2] and in experiment [5] was “inactive” in each case.
On to `CC(=O)Nc1sc2c(c1-c1ccc(N(C)C)cc1)CCNC2`, for which the Potency was 14.2 µM (active) in experiment [1], 3.57 µM (active) in experiment [4] and 11.3 µM (active) in experiment [3].
For `C#CCOc1ccc(-c2no[n+]([O-])c2C#N)cc1`, the Potency was 11.3 µM (active) in experiment [1] and 7.98 µM (active) in experiment [2]. The Potency entry in experiment [5] was “inactive”.
Regarding `Cc1nnc2ccc(N3CCC(NC(=O)c4cccc(C(F)(F)F)c4)CC3)nn12`, the Potency result in experiment [1], in experiment [4] and in experiment [3] was “inactive” in each case.
As for `COc1ccc(NC(=O)c2cccnc2)cc1S(=O)(=O)Nc1ccc(Br)cc1`, the Potency entry in experiment [1] and in experiment [5] was “inactive” throughout.
Regarding `Cc1cc(N(C)S(=O)(=O)c2ccc(NC(=O)Cc3ccc(Cl)c(Cl)c3)cc2)no1`, the results for the Potency in experiment [1] and in experiment [3] were 25.2 µM (active) and 12.7 µM (active), respectively. Besides, the Potency entry in experiment [2] was “inactive”.
On to `O=C1Cc2cc(S(=O)(=O)N3CCN(c4ccc([N+](=O)[O-])cc4)CC3)ccc2N1`, for which the Potency entry in experiment [1] and in experiment [5] was “inactive” in each case.
As for `O=C(N/N=C/c1ccc(Sc2ccccn2)o1)c1ccccc1`, in experiment [1], the Potency was 5.65 µM (active). For the same compound, the Potency result in experiment [2] is “inactive”.
As for `CNc1sc(-c2cccc3ccccc23)nc1C#N`, the Potency result in experiment [1] and in experiment [5] was “inactive” in each case. The Potency in experiment [2] is 11.3 µM (active); in experiment [3], 5.04 µM (active).
For the compound `Cc1ccc(S(=O)(=O)Nc2cnccc2C(=O)Nc2nc(-c3ccco3)cs2)cc1`, the Potency in experiment [1] was 7.98 µM (active); in experiment [4], 7.12 µM (active); in experiment [3], 0.798 µM (active). In addition, the Potency result in experiment [5] is “inactive”.
`Cc1cccc2c1NC(=O)/C2=C/c1cc(Cl)c(O)c(Cl)c1`: in experiment [1], the Potency is 4 µM (active). Also, in experiment [5], the Potency result is “inactive”.
On to `O=C(NCc1ccccc1)c1csc(N2CCN(c3ccc(Cl)cc3)CC2)n1`, for which the Potency in experiment [1] was 2.82 µM (active). Moreover, in experiment [2], the Potency result is “inactive”.
As to `Cc1cccc(NC(=O)N2CC(Oc3ccc(-c4nc(C)no4)cc3)C2)c1`, the Potency in experiment [1] is 3.24 µM (active). Moreover, the Potency result in experiment [2] and in experiment [3] was “inactive” each time.
Regarding `CN(C)CCCNc1cc(O)c2ncccc2c1`, in experiment [1], the Potency result is “inactive”. Moreover, the Potency in experiment [4] was 1.42 µM (active); in experiment [3] it was 4 µM (active).
As for `Cc1ccc2nc3sc(C(=O)NC4CCC(O)CC4)cc3cc2c1` (configuration not stated), the Potency in experiment [1] is 6.34 µM (active); in experiment [4], 20.1 µM (active); in experiment [3] it was 12.7 µM (active). Besides, the Potency result in experiment [5] was “inactive”.
Regarding `COc1ccc(C2c3c(N)nc(CCc4ccccc4)nc3Oc3ccc4ccccc4c32)cc1OC` (configuration not stated), the Potency result in experiment [1] and in experiment [5] was “inactive” each time.
Regarding `CCc1ccc(-n2c(=O)c3cccnc3n2CC(=O)N(CC)c2cccc(C)c2)cc1`, the Potency result in experiment [1] is “inactive”. In addition, the Potency is 28.2 µM (active) in experiment [4] and 11.5 µM (active) in experiment [3].
In the case of `CCc1ccc(-c2nn3c(C)nnc3s2)cc1NC(=O)c1ccc(-c2cccc(Cl)c2)o1`, the Potency in experiment [1] is 25.1 µM (active); in experiment [2], 12.7 µM (active); in experiment [3], 5.04 µM (active). Further, the Potency entry in experiment [5] was “inactive”.
For `O=C(Nc1cccc(Br)c1)c1cc(-c2ccc3c(c2)OCCO3)on1`, the Potency result in experiment [1], in experiment [2] and in experiment [3] was “inactive” throughout.
In the case of `Cc1ccc(OCCn2c(CCNC(=O)c3ccccc3N)nc3ccccc32)cc1`, the Potency in experiment [1] is 1.13 µM (active); in experiment [2], 12.7 µM (active); in experiment [3], 7.12 µM (active). Further, the Potency result in experiment [5] was “inactive”.
With `O=C(Nc1cccc(Cc2ccccc2)c1)c1ccc(-c2cccc([N+](=O)[O-])c2)o1`, the Potency in experiment [1] was 25.2 µM (active); in experiment [2], 12.7 µM (active). Also, the Potency result in experiment [5] was “inactive”.
